Source: PubChem BioAssay (NCATS)
Records with an inconclusive call do not appear. Activity calls are given as the source filed them. Unless noted, the call rests on the fitted dose curve; in most records, active means well fitted curve in the direction sought with a large enough effect; inconclusive means small, poorly fitted or top-dose-only effect, or another doubt; inactive means no such curve, though single readings can be large; an effect the other way counts as inactive or inconclusive.

Assays:
[1] = test system: ATS189; assay: qHTS profiling for inhibitors of Plasmodium falciparum proliferation (AID 504749); further: nearly all actives have a fitted effect of over 60% in size; details: P. falciparum in erythrocytes, SYBR Green DNA, 72 h; series mostly up to 12.8 µM
Outline: (§1)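 Fluorescence of SYBR Green-bound parasite DNA, read at 485/535 nm, served as the growth measure. Infected erythrocytes were cultured with compound 72 h; artemisinin (0.29 uM) and DMSO wells defined the normalization range.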

[2] = test system: CP185; assay: as above; details: P. falciparum in erythrocytes, SYBR Green DNA, 72 h; series mostly up to 12.8 µM
Outline: as §1

[3] = test system: CP191; assay: as above; details: P. falciparum in erythrocytes, SYBR Green DNA, 72 h; series mostly up to 12.8 µM
Outline: as §1

[4] = test system: CP201; assay: as above; details: P. falciparum in erythrocytes, SYBR Green DNA, 72 h; series mostly up to 12.8 µM
Outline: as §1

[5] = test system: CP247; assay: as above; details: P. falciparum in erythrocytes, SYBR Green DNA, 72 h; series mostly up to 12.8 µM
Outline: as §1

[6] = test system: CP256; assay: as above; details: P. falciparum in erythrocytes, SYBR Green DNA, 72 h; series mostly up to 12.8 µM
Outline: as §1

[7] = test system: CP305; assay: as above; details: P. falciparum in erythrocytes, SYBR Green DNA, 72 h; series mostly up to 12.8 µM
Outline: as §1

[8] = test system: CP325; assay: as above; details: P. falciparum in erythrocytes, SYBR Green DNA, 72 h; series mostly up to 12.8 µM
Outline: as §1

[9] = test system: CP329; assay: as above; details: P. falciparum in erythrocytes, SYBR Green DNA, 72 h; series mostly up to 12.8 µM
Outline: as §1

[10] = test system: CP335; assay: as above; details: P. falciparum in erythrocytes, SYBR Green DNA, 72 h; series mostly up to 12.8 µM
Outline: as §1

[11] = test system: Dd2; assay: as above; details: P. falciparum in erythrocytes, SYBR Green DNA, 72 h; series mostly up to 12.8 µM
Outline: as §1

[12] = test system: JCK; assay: as above; details: P. falciparum in erythrocytes, SYBR Green DNA, 72 h; series mostly up to 12.8 µM
Outline: as §1

[13] = test system: N140; assay: as above; details: P. falciparum in erythrocytes, SYBR Green DNA, 72 h; series mostly up to 12.8 µM
Outline: as §1

[14] = test system: PC15; assay: as above; details: P. falciparum in erythrocytes, SYBR Green DNA, 72 h; series mostly up to 12.8 µM
Outline: as §1

[15] = test system: PC26; assay: as above; details: P. falciparum in erythrocytes, SYBR Green DNA, 72 h; series mostly up to 12.8 µM
Outline: as §1

[16] = test system: PC49; assay: as above; details: P. falciparum in erythrocytes, SYBR Green DNA, 72 h; series mostly up to 12.8 µM
Outline: as §1

[17] = test system: SC27B; assay: as above; details: P. falciparum in erythrocytes, SYBR Green DNA, 72 h; series mostly up to 12.8 µM
Outline: as §1

[18] = test system: TAB113; assay: as above; details: P. falciparum in erythrocytes, SYBR Green DNA, 72 h; series mostly up to 12.8 µM
Outline: as §1

[19] = target: Guanine nucleotide-binding protein G(i) subunit alpha-1 (Homo sapiens) (UniProt P63096); assay: qHTS Assay for Inhibitors of RGS12 GoLoco Motif Activity (Green Fluorophore) (AID 879);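 further: negative values mean loss of peptide binding seen as reduced polarization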
Outline: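 A drop in FITC polarization marked displacement of the FITC-tagged RGS12 GoLoco peptide (10 nM) from Gαi1 (50 nM). Compounds were incubated 10 min at room temperature in Tris pH 7.5 buffer containing 150 mM NaCl, 0.1 mM GDP and 0.05% NP40; unlabeled peptide titration served as control.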

[20] = target: Pyruvate kinase PKM (Homo sapiens) (UniProt P14618); assay: qHTS Assay for Activators of Human Muscle Pyruvate Kinase (AID 954; active means well fitted curve in the direction sought with a large enough effect, not every such curve was filed as active)
Outline: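 Screening used highly purified human pyruvate kinase M2 under submaximal activity, with PEP at its Km and ADP below Km. After an hour at room temperature, ATP was read by luciferase luminescence.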

Measured: Potency

Sequence of Pyruvate kinase PKM (Homo sapiens) (P14618 whole entry, looked up): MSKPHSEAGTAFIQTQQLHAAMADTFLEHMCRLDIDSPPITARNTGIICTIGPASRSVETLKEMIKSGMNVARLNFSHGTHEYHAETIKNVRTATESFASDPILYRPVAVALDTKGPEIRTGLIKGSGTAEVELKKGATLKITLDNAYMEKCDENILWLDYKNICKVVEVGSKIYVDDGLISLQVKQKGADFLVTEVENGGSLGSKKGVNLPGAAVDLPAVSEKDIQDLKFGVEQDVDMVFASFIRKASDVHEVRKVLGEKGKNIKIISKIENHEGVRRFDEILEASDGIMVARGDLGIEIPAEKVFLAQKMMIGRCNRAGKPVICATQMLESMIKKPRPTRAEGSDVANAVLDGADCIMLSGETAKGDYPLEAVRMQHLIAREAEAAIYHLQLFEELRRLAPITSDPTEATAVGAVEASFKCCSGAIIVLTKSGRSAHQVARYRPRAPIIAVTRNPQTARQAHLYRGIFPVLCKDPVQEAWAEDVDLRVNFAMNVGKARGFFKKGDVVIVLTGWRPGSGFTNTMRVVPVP
Sequence of Guanine nucleotide-binding protein G(i) subunit alpha-1 (Homo sapiens) (P63096 whole entry, looked up): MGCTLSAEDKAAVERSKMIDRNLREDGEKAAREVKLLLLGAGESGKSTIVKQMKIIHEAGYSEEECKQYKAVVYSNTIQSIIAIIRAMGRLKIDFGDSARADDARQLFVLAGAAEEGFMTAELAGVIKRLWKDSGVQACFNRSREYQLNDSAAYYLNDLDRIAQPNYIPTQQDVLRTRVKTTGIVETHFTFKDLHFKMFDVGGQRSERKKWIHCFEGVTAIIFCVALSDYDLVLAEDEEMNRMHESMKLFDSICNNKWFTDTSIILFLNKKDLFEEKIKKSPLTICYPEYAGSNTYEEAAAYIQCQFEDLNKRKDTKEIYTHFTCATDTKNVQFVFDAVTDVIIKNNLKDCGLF

C[C@@H](C(=O)O)c1ccc(C(=O)c2cccs2)cc1
not listed: [19] | [20]
inactive: all other assays above

CC(C)COC[C@H](CN(Cc1ccccc1)c1ccccc1)N1CCCC1
inactive: [19] | [20]

CC(=O)N(CC(O)CN(C(C)=O)c1c(I)c(C(=O)NC[C@@H](O)CO)c(I)c(C(=O)NC[C@@H](O)CO)c1I)c1c(I)c(C(=O)NC[C@@H](O)CO)c(I)c(C(=O)NC[C@@H](O)CO)c1I
not listed: [19] | [20]
inactive: all other assays above

CCN1C(=O)N[C@@H](c2ccccc2)C1=O
not listed: [19] | [20]
inactive: all other assays above

Cn1c(=O)c2c(ncn2C[C@@H](O)CO)n(C)c1=O
not listed: [3] | [19] | [20]
inactive: all other assays above

CN[C@@H](CC(C)C)C(=O)N[C@@H]1C(=O)N[C@H](CC(N)=O)C(=O)N[C@@H]2C(=O)N[C@H]3C(=O)N[C@H](C(=O)N[C@H](C(=O)O)c4cc(O)cc(O)c4-c4cc3ccc4O)[C@H](O)c3ccc(c(Cl)c3)Oc3cc2cc(c3O[C@H]2O[C@@H](CO)[C@@H](O)[C@@H](O)[C@@H]2O[C@@H]2C[C@](C)(N)[C@H](O)[C@H](C)O2)Oc2ccc(cc2Cl)[C@@H]1O
not listed: [19] | [20]
inactive: all other assays above

C[C@@](N)(Cc1ccc(O)cc1)C(=O)O
inactive: [19] | [20]

COc1ccc(C[C@@H]2c3cc(OC)c(OC)cc3CC[N@+]2(C)CCC(=O)OCCCCCOC(=O)CC[N@@+]2(C)CCc3cc(OC)c(OC)cc3[C@H]2Cc2ccc(OC)c(OC)c2)cc1OC
not listed: [19] | [20]
inactive: all other assays above
